Some compounds were tested as several samples or in several runs, with calls that do not always agree. Active and inactive are the calls of the source. Rule for the calls: active = hit-call score of the fitted dose curve at least 0.9, where 1 is the maximum; inactive = score below 0.9.

The experiment can be described thus: ATG_PXRE_CIS: Attagene CIS-FACTORIAL HepG2 Assay for human Pregnane X Receptor Element (PXRE) (AID 2282957). The conditions noted are these: HepG2 Attagene CIS-FACTORIAL PXRE reporter, mRNA; actives raise or lower the signal. Here is the method:
ATG_CIS is a cell-based, multiplexed-readout assay that uses HepG2, a human liver cell line, with measurements taken at 24 hours after chemical dosing in a 24-well plate.ATG_PXRE_CIS is one of 52 assay component(s) measured or calculated from the ATG_CIS assay. It is designed to make measurements of mRNA induction, a form of inducible reporter, as detected with fluorescence intensity signals by Reverse transcription polymerase chain reaction (RT-PCR) and Capillary electrophoresis technology.Data from the assay component ATG_PXRE_CIS was analyzed into 1 assay endpoint. This assay endpoint, ATG_PXRE_CIS, was analyzed with bidirectional fitting relative to DMSO as the negative control and baseline of activity. Using a type of inducible reporter, measures of mRNA for gain or loss-of-signal activity can be used to understand the reporter gene at the transcription factor-level as they relate to the gene NR1I2. Furthermore, this assay endpoint can be referred to as a primary readout, because this assay has produced multiple assay endpoints where this one serves a reporter gene function. To generalize the intended target to other relatable targets, this assay endpoint is annotated to the nuclear receptor intended target family, where the subfamily is non-steroidal.
Human liver HepG2 cells are transiently transfected with multiple reporter transcription units (MRTUs) in 6-well plates using FuGene 6 reagent (Roche; 3 ml FuGene/1 mg DNA). The MRTU constructs are regulated by a cis-regulating element (promoter). […] A major difference between the CIS and TRANS system is that in CIS activities of endogenous TFs are measured, whereas the TRANS assay evaluates changes in activities of exogenous, chimeric NR-Gal4 proteins. […] At the end of 24 hour incubation, total RNA was isolated using TriZol reagent (Invitrogen). The isolated RNA is then reverse-transcribed using oligo(dT) primer and Mo-MLV reverse transcriptase (Invitrogen) with DNAse I (Ambion) treatment for 30 min. The one-tenth of the produced cDNA was amplified by PCR using Taq DNA polymerase (Invitrogen) and two reporter sequence-specific primers. The PCR products were fluorescently labeled by primer extension with 6-arboxyfluorescein (6-FAM) 5'-labeled reporter sequence-specific primer (2 min at 95 C, 20 s at 68 C and 10 min at 72 C) and these products were digested with 5U of HpaI (New England Biolabs) for 2h at 37 C. The fragments were purified using Qiaquick PCR columns (Qiagen), analyzed on an ABI 3130xL genetic analyzer (Applied Biosystems) with peak positions identified by using a set of X-rhodamine (ROX)-labeled MapMarker1000 molecular weight standards (BioVentures). The raw capillary electrophoresis data was processed using Attagraph software (Attagene).
A word on the AC50: it is the midpoint of the concentration-response curve, whichever way the signal moves. Regarding `Cc1cccc(C)c1NC(=O)CN1CCCC1=O`, the AC50 is 100 µM (active).

In the case of `CC(C)O.CC(C)O.OCCN(CCO)CCO.OCCN(CCO)CCO.[Ti]`, the result was inactive.

In the case of `[F][Sn]([c]1ccccc1)([c]1ccccc1)[c]1ccccc1`, the AC50 is 0.466 µM (active).

For `C=CCc1ccccc1O`, the AC50 was 29.3 µM (active).

As for `N#Cc1ccccc1Cl`, the AC50 is 26.4 µM (active).

As for `COc1ccc([N+](=O)[O-])cc1O`, the outcome was inactive.

Regarding `CC1(C)COP(Oc2ccccc2)OC1`, the molecule was called inactive.

Take `C[CH2][Hg][S]c1ccccc1C(=O)O`: the AC50 is 5.8 µM (active).

As to `CC(C)(COCC1CO1)COCC1CO1` (stereo not given), the AC50 is 27.3 µM (active).

In the case of `ClCc1ccccc1Cl`, the AC50 was 38.3 µM (active).

Turning to `O=c1[nH]c(=O)n(Cl)c(=O)n1Cl`, the molecule was classed as inactive and the AC50 is 52.5 µM (active).

In the case of `O=C=Nc1ccc(Cl)cc1`, the outcome was inactive.

In the case of `Cc1cc(Cl)ccc1O`, the call was inactive.

On to `O=C(CCl)NCO`, for which the molecule was classed as inactive.

In the case of `O=CCCl`, the AC50 is 37.2 µM (active).

Take `CCN(CC)C(=O)C(Cl)=C(C)OP(=O)(OC)OC`: the AC50 was 11.3 µM (active).

On to `CC1(C)[C@H](/C=C2\CCSC2=O)[C@@H]1C(=O)OCc1coc(Cc2ccccc2)c1`, for which the AC50 is 0.143 µM (active).

Take `O=[N+]([O-])c1cccc2ccccc12`: the AC50 was 27.6 µM (active).

`Cc1ccccc1OP(=O)(Oc1ccccc1)Oc1ccccc1`: the concentration at half-maximal activity (AC50) was 0.236 µM (active).

Regarding `C[C@]12CC[C@@H](O)C[C@@H]1CC[C@@H]1[C@@H]2CC[C@]2(C)C(=O)CC[C@@H]12`, the AC50 was 6.91 µM (active).

With `CC(C)(C)c1ccc(CCOc2ncnc3ccccc23)cc1`, the AC50 was 34.7 µM (active).

`Nc1c(Oc2ccccc2)cc(O)c2c1C(=O)c1ccccc1C2=O`: the AC50 is 4.42 µM (active).

Regarding `NC(=O)CCl`, the AC50 is 27.2 µM (active).

On to `C#C[C@]1(O)CC[C@H]2[C@@H]3CCC4=CC(=O)CC[C@]4(C)[C@H]3CC[C@@]21C`, for which the molecule was called inactive.

Consider `O=C(NC(=O)c1c(F)cccc1F)Nc1cc(Cl)c(OC(F)(F)C(F)C(F)(F)F)cc1Cl` (stereo not given), for which the result was inactive.

For the molecule `Cc1cccc(N=Nc2ccc(N(C)C)cc2)c1`, the AC50 is 10.5 µM (active).

`CC(C)[C@@H](Nc1ccc(C(F)(F)F)cc1Cl)C(=O)OC(C#N)c1cccc(Oc2ccccc2)c1` (stereo not given in full): the AC50 is 0.693 µM (active).

Take `CC(C)C(C)(N)C#N` (stereo not given): the AC50 is 26 µM (active).

Turning to `CCCCCCCCCCCCBr`, the molecule was called inactive.

Consider `Nc1ccc(N)cc1`, for which the AC50 was 33 µM (active) and the outcome was inactive.

Turning to `CNC(=O)N(C)c1nc2ccccc2s1`, the AC50 was 27.5 µM (active).

With `CN(C)[C@@H]1C(=O)C(C(N)=O)=C(O)[C@@]2(O)C(=O)C3=C(O)c4c(O)ccc(Cl)c4[C@@](C)(O)[C@H]3C[C@@H]12`, the call was inactive.

For `COP(=S)(OC)Oc1cc(Cl)c(I)cc1Cl`, the AC50 was 8.06 µM (active).

Regarding `C#CCOC(=O)/C=C(C)/C=C/CC(C)CCCC(C)C` (stereo not given), the call was inactive.

With `N#Cc1ccncc1`, the result was inactive.

As for `CCCSP(=S)(OCC)Oc1ccc(SC)cc1` (stereo not given), the AC50 is 2.92 µM (active).

For `Cc1cc(C(F)(C(F)(F)F)C(F)(F)F)ccc1NC(=O)c1cccc(I)c1C(=O)NC(C)(C)CS(C)(=O)=O`, the AC50 is 0.633 µM (active).

Take `O=C1C=CC(=O)c2ccccc21`: the molecule was classed as inactive.
